# From PubChem BioAssay
# A selection: hits, their analogues and other compounds. The true share with any hit is near 3.8%.
# ELG1 repair inh = inhibitors of ELG1-dependent DNA repair in HEK293T cells; HEK293T ELG1-luciferase reporter, luminescence, 16 h; DNA damage induced by 5-fluorouridine; Potency, µM (titrated, usually from 46.1 µM), most hits filed as inhibitors; hit rate 2.3% among 330,000; also: nearly all actives have a fitted effect of over 55% in size
#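 Luminescence from the luciferase reporter, measured 30 min after ONE-Glo reagent at room temperature, was the read-out. Beforehand, 2,000 cells per well were exposed for 16 hr at 37 °C to 5-fluorouridine together with compound or vehicle.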
# Nrf2 inh = blocks Nrf2 signaling. AID 504444. Potency, µM (doses to about 46 µM), hits mostly inhibitors. A549 ARE-Fluc reporter, luciferase luminescence, 18-24 h. hit rate 2.1% among 360,000; also: nearly all actives have a fitted effect of over 60% in size
#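 Nrf2 activity is the BugLite luminescence, read 15 min after reagent at room temperature, following CellTiter-Fluor cytotoxicity readout (30 min, 37C). Compound titrations were applied for 18-24 h to 5000 A549 ARE_Fluc cells/well in 5% FBS OPTI-MEM.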
# Nrf2 activator = Nrf2 pathway activation; hit rate 0.31% among 410,000; AREc32 ARE-luciferase reporter (MCF7-derived line), luminescence, 24 h; Potency, µM (top dose mostly 46.1 µM), usual class: activators; also: nearly all actives have a fitted effect of over 65% in size
#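 AREc32 cells carrying an ARE-driven firefly luciferase, 1000 cells/well in OPTI-MEM with 5% FBS, dosed after overnight attachment and incubated 24 hr at 37 deg C. Steady-Glo luminescence read after 30 min at RT.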
# A549 tox-1 = A549 cytotoxicity, counter-screen for Nrf2 inhibitors | Potency, µM (highest dose often 46 µM), usual class: inhibitors | AID 504648 | hit rate 0.16% among 390,000 | A549 ARE-Fluc cells, CellTiter-Fluor viability, 18-24 h
#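 A549 ARE-Fluc cells in 5% FBS OPTI-MEM, 5000 cells/well, rested 2 h then exposed to compounds in concentration-response for 18-24 h at 37 °C. Viability by CellTiter-Fluor fluorescence (Ex 405/Em 525) after 30 min; luciferase luminescence (BugLite, 15 min, RT) read afterwards.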
# IDH1 R132H inh = human IDH1 R132H inhibition; O75874; IDH1-R132H enzyme, NADPH consumption, diaphorase/resazurin fluorescence; Potency, µM (highest dose often 76.6 µM), actives largely listed as inhibitors; hit rate 0.093% among 390,000; also: nearly all actives have a fitted effect of over 65% in size
# Target sequence (O75874 whole entry R132H, stated change not applied): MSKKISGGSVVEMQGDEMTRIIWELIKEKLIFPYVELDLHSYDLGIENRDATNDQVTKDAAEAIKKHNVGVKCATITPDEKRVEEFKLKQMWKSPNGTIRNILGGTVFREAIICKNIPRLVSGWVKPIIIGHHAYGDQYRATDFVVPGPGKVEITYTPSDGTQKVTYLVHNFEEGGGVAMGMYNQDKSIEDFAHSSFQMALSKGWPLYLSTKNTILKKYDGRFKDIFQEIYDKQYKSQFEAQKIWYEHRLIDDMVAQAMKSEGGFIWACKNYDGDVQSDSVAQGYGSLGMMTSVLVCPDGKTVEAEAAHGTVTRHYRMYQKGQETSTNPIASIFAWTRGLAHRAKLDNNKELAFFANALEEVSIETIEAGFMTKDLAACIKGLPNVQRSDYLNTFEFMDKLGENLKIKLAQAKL
#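 IDH1-R132H (0.5 ug/mL dispensed) in pH 7.5 Tris buffer was preincubated 30 min with compound, then given a substrate mix of 0.016 mM NADPH and 2 mM alpha-KG for 80 min at room temperature; remaining NADPH was read by diaphorase/resazurin fluorescence.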
# FLuc enzyme inh = firefly luciferase inhibition, Nrf2 hit validation. shares compounds with Nrf2 inh. purified firefly luciferase, luminescence inhibition. Potency, µM (series often up to 57.5 µM), actives largely listed as inhibitors. hit rate 4% among 1,400. AID 720522; also: nearly all actives have a fitted effect of over 65% in size
# A549 tox-2 = A549 cytotoxicity, Nrf2 inhibitor counterscreen. hit rate 2% among 1,400. shares compounds with Nrf2 inh. A549 ARE-Fluc cells, cytotoxicity counterscreen. AID 720523. Potency, µM (highest dose often 46.1 µM), actives largely listed as inhibitors;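 also: cells exposed to compounds for 18 to 24 hours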
# ARE-Fluc inh = reduces Nrf2 ARE reporter signal in A549 cells | A549 ARE-firefly luciferase reporter, luminescence | shares compounds with Nrf2 inh | Potency, µM (titrated, usually from 46.1 µM), usual class: inhibitors | hit rate 74% among 1,400 | AID 720524; also: nearly all actives have a fitted effect of over 65% in size
# Numbers stand for hits; . = inactive; ? = inconclusive; / = no result given; [ ] = another dose, or the depositor's remark. Calls follow the shape of the dose curve; as a rule, active = well fitted curve in the direction sought with a large enough effect; inconclusive = small, poorly fitted or top-dose-only effect, or another doubt; inactive = no such curve, though single readings can be large; an effect the other way counts as inactive or inconclusive.
SMILES,ELG1 repair inh,Nrf2 inh,Nrf2 activator,A549 tox-1,IDH1 R132H inh,FLuc enzyme inh,A549 tox-2,ARE-Fluc inh
Cc1ccc(NC(=O)c2nc[nH]c2C(=O)N2CCN(C(=O)OC(C)(C)C)CC2)cc1,?,.,.,.,.,/,/,/
CCCN1CNc2c(c(=O)[nH]c(=S)n2CCc2ccc(Cl)cc2Cl)C1,/,.,/,.,/,/,/,/
COc1cccc(C2=Nn3c(nnc3-c3ccccc3C)SC2)c1,/,?,/,.,/,/,/,/
Cc1nc2ccc(NC(=O)c3cccs3)cc2c(=O)n1Cc1ccc(Cl)cc1,7.31µM,4.61µM,.,?,.,.,?,16.4µM
C[n+]1ccc(/C=C/c2c[nH]c3ccc(F)cc23)cc1,?,1.16µM,.,?,.,.,?,1.84µM
Cn1cc(/C=C/c2cc[n+](C)cc2)c2cc(F)ccc21,?,1.64µM,.,?,.,.,.,1.64µM
CCOC(=O)c1cc(C)n(CC2CCC(C(=O)Nc3ccc(Cl)cc3)CC2)c1C (stereo not drawn),/,8.2µM,.,?,.,.,.,13µM
O=C(Cc1ccc(Cl)cc1)Nc1ccncc1,?,5.8µM,.,.,.,.,.,.
C[C@@H](C(O)c1ccccc1)N(C)C(=O)CCc1ccccc1 (stereo partly drawn),.,.,.,.,.,/,/,/
CCn1cc(C(=O)N2CCN(c3cccc(C)c3C)CC2)c2cc(OC)c(OC)cc2c1=O,/,.[9.27 µM],.,.,.,/,/,/
Cc1ccc(C[n+]2ccccc2)cc1,?,5.17µM,.,.,.,.,.,20.6µM
CC(C)c1nc2ccc(C(=O)NCc3ccc(F)cc3)cc2o1,/,/,.,.,.,/,/,/
S=C(NCc1ccccc1)Nc1cccc2cnccc12,2.1µM,2.6µM,.,.,.,.,.,7.3µM
CCn1nc(C)c(CNC(=O)c2ccc(OC3CCN(Cc4ccccn4)CC3)cc2)c1C,?,1.46µM,.,.,.,.,.,1.46µM
Cc1ccc(S(=O)(=O)Nc2ccc(Cl)cc2C(=O)c2ccccc2)cc1,.,5.8µM,.,.,.,.,.,.
CCOC(=O)C1CCCN(S(=O)(=O)c2ccc(S(=O)(=O)N3CCCC3)cc2)C1 (stereo not drawn),.,8.2µM,.,.,.,.,.,?
COc1ccc(OCCCC(=O)Nc2cccc(SC)c2)cc1,.,?,.[9.22 µM],.,.,/,/,/
CCc1ccc(NC(=O)CSc2nc3c(c(=O)[nH]2)CN(Cc2ccc(C)cc2)CC3)cc1,/,?,.,.,.,/,/,/
OC1(c2cccc(C(F)(F)F)c2)CCN(c2ncnc3c2[nH]c2ccccc23)CC1,.,?,.,.,.,/,/,/
COc1ccc(C(=O)c2cn(Cc3ccccc3F)c3cc4c(cc3c2=O)OCCO4)cc1OC,/,.,.,.,.,/,/,/
COc1cccc(CN(C)C(=O)c2cccc(S(=O)(=O)NCc3ccccc3)c2)c1OC,?,7.31µM,.,.,.,.,.,.
COc1cc(C(=O)NC(CCSC)C(=O)Nc2ccc(N3CCOCC3)cc2)cc(OC)c1OC (stereo not drawn),/,/,.,/,.,/,/,/
COc1ccc(/C=C2\CC/C(=C\c3ccc(OC)cc3OC)C2=O)c(OC)c1,.,.,.,.,.,/,/,/
CCOc1ccc2nc(N3CCN(C(=O)c4ccc5c(c4)CCCC5)CC3)sc2c1,/,/,.,.,.,/,/,/
Cc1ccccc1CNC(=O)c1ccc2nc(SCc3ccc(F)cc3)n(C)c2c1,/,?,.,.,.,/,/,/
CC(=O)c1cccc(NS(=O)(=O)c2cc(-c3onc(C)c3C)ccc2C)c1,/,8.2µM,.,.,.,.,.,5.8µM
